According to PubChem BioAssay (NCATS):
Records with an inconclusive call do not appear. Calls of active or inactive are those of the source. Calls follow the shape of the dose curve; as a rule, active = well fitted curve in the direction sought with a large enough effect; inconclusive = small, poorly fitted or top-dose-only effect, or another doubt; inactive = no such curve, though single readings can be large; an effect the other way counts as inactive or inconclusive.

Key:
[1] = system: KB-3-1; experiment: Cytotoxic Profiling of Annotated Libraries Using Quantitative High-Throughput Screening (AID 1296008); conditions: Five cell lines viability, CellTiter-Glo ATP luminescence, 48-72 h; max response: stronger effect = lower value; also: nearly all actives have a fitted effect of over 60% in size; as to max response: % is scaled to controls: 0 for no effect and ±100 for the full control effect
Procedure, shortened: (§1)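 Cytotoxicity was measured as CellTiter-Glo ATP luminescence, read after 10 min at room temperature. Compound treatment of the cells lasted 48 or 72 hr at 37 degrees Celsius in a qHTS format.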

[2] = system: NIH3T3; experiment: as above; conditions: Five cell lines viability, CellTiter-Glo ATP luminescence, 48-72 h; max response: stronger effect = lower value
Procedure, shortened: as §1

[3] = system: HEK293T; experiment: qHTS assay to identify novel small-molecules to repurpose for Merkel cell carcinoma treatment (AID 1296009); conditions: MCC and control cell lines, CellTiter-Glo viability, 72 h; series mostly up to 44.8 µM; also: nearly all actives have a fitted effect of over 60% in size
Procedure, shortened: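 After compound transfer in DMSO, plates were kept 72 hr at 37 degree celsius. Luminescent ATP signal from CellTiter-Glo served as viability measure, normalized against DMSO and no-cell controls.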

[4] = system: C33A; experiment: Primary qHTS to identify gynecologic anti-cancer compounds using libraries of approved drugs and bioactive compounds (AID 1345084); conditions: Gynecologic cancer cell panel viability, ATPlite luminescence, 48 h; series mostly up to 57.5 µM; also: % is scaled to controls: 0 for no effect and ±100 for the full control effect; nearly all actives have a fitted effect of over 55% in size
Procedure, shortened: (§2)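 ATP-based viability (ATPlite), 1,000 cells/well, 16 h pre-incubation, 48 h compound at 37 C, 5% CO2, 15 min RT before read.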

[5] = system: CAOV3; experiment: as above; conditions: Gynecologic cancer cell panel viability, ATPlite luminescence, 48 h; series mostly up to 57.5 µM
Procedure, shortened: as §2

[6] = system: CASKI; experiment: as above; conditions: Gynecologic cancer cell panel viability, ATPlite luminescence, 48 h; series mostly up to 57.5 µM
Procedure, shortened: as §2

[7] = system: Es-2; experiment: as above; conditions: Gynecologic cancer cell panel viability, ATPlite luminescence, 48 h; series mostly up to 57.5 µM
Procedure, shortened: as §2

[8] = system: HeLa; experiment: as above; conditions: Gynecologic cancer cell panel viability, ATPlite luminescence, 48 h; series mostly up to 57.5 µM
Procedure, shortened: as §2

[9] = system: Hek293T; experiment: as above; conditions: Gynecologic cancer cell panel viability, ATPlite luminescence, 48 h, control line for the selectivity index; series mostly up to 57.5 µM
Procedure, shortened: as §2

[10] = system: JEG-3; experiment: as above; conditions: Gynecologic cancer cell panel viability, ATPlite luminescence, 48 h; series mostly up to 57.5 µM
Procedure, shortened: as §2

[11] = system: OV90; experiment: as above; conditions: Gynecologic cancer cell panel viability, ATPlite luminescence, 48 h; series mostly up to 57.5 µM
Procedure, shortened: as §2

[12] = system: PA-1; experiment: as above; conditions: Gynecologic cancer cell panel viability, ATPlite luminescence, 48 h; series mostly up to 57.5 µM
Procedure, shortened: as §2

C=C1C2=CC(O)C(C)C1(C)CC/C(C)=C/CCC1(C)OC1C2=O (stereo not given)
inactive: outcome [1] | outcome [2] | Potency [3] | Potency [4] | Potency [5] | Potency [6] | Potency [7] | Potency [8] | Potency [9] | Potency [10] | Potency [11] | Potency [12]

COc1cc(/C=C/C(=O)O[C@H]2[C@H](OC(=O)/C=C/c3cc(OC)c(O)c(OC)c3)O[C@H](CO[C@@H]3O[C@H](CO)[C@@H](O)[C@H](O)[C@H]3O)[C@@H](O)[C@@H]2O)ccc1O
inactive: max response [1] 7.55% | max response [2] -14.9% | Potency [3] | Potency [4] | Potency [5] | Potency [6] | Potency [7] | Potency [8] | Potency [9] | Potency [10] | Potency [11] | Potency [12]

CN1C(=O)c2ccccc2NC(=O)[C@]12O[C@@H]2c1cccc(O)c1
inactive: max response [1] 4.06% | max response [2] -15.7% | Potency [3] | Potency [4] | Potency [5] | Potency [6] | Potency [7] | Potency [8] | Potency [9] | Potency [10] | Potency [11] | Potency [12]

C[C@@H](OC(=O)/C=C/c1ccc(O)cc1)C1=C[C@]2(C=C[C@@H]3C(C(=O)O)=CO[C@@H](O[C@@H]4O[C@H](CO[C@@H]5O[C@H](CO)[C@@H](O)[C@H](O)[C@H]5O)[C@@H](O)[C@H](O)[C@H]4O)[C@@H]32)OC1=O
inactive: max response [1] 4.2% | max response [2] 2.02% | Potency [3] | Potency [4] | Potency [5] | Potency [6] | Potency [7] | Potency [8] | Potency [9] | Potency [10] | Potency [11] | Potency [12]

CCC[C@@H]1C[C@@H](C(=O)N[C@H](C(C)Cl)[C@H]2O[C@H](SC)[C@H](O)[C@@H](O)[C@H]2O)N(C)C1 (stereo not given in full)
inactive: max response [1] 7.07% | max response [2] 3.25% | Potency [3] | Potency [4] | Potency [5] | Potency [6] | Potency [7] | Potency [8] | Potency [9] | Potency [10] | Potency [11] | Potency [12]

CC1=CC(=O)OC(C)(CC(C)(O)C(=O)O)C1 (stereo not given)
inactive: max response [1] 6.61% | max response [2] 0.862% | Potency [3] | Potency [4] | Potency [5] | Potency [6] | Potency [7] | Potency [8] | Potency [9] | Potency [10] | Potency [11] | Potency [12]

C=C1CC23CCC4[C@@](C)(CCC[C@@]4(C)C(=O)O)C2CCC1C3 (stereo not given in full)
inactive: max response [1] 2.07% | max response [2] 3.55% | Potency [3] | Potency [4] | Potency [5] | Potency [6] | Potency [7] | Potency [8] | Potency [9] | Potency [10] | Potency [11] | Potency [12]

N[C@@H](CC(=O)N1CCn2c(nnc2C(F)(F)F)C1)Cc1[nH]nc2c(F)c(F)ccc12
inactive: max response [1] -3.58% | max response [2] -1.97% | Potency [3] | Potency [4] | Potency [5] | Potency [6] | Potency [7] | Potency [8] | Potency [9] | Potency [10] | Potency [11] | Potency [12]

Cc1c(CN(C)C(=O)/C=C/c2cnc3c(c2)CCC(=O)N3)oc2ccccc12
inactive: max response [1] 9.61% | max response [2] -2.06% | Potency [3] | Potency [4] | Potency [5] | Potency [6] | Potency [7] | Potency [8] | Potency [9] | Potency [10] | Potency [11] | Potency [12]

Cn1c(=O)c2nc(/C=C/c3cccc(Cl)c3)n(C)c2n(C)c1=O
inactive: outcome [1] | max response [2] -2.68% | Potency [3] | Potency [4] | Potency [5] | Potency [6] | Potency [7] | Potency [8] | Potency [9] | Potency [10] | Potency [11] | Potency [12]

CC(O)(CC(=O)O)CC(=O)O[C@@H]1[C@@H](O)[C@H](OCCc2ccccc2)O[C@H](CO)[C@H]1O (stereo not given in full)
inactive: max response [1] 7.92% | max response [2] 1.93% | Potency [3] | Potency [4] | Potency [5] | Potency [6] | Potency [7] | Potency [8] | Potency [9] | Potency [10] | Potency [11] | Potency [12]

CC1CCC2C(C)(C)C(O)CCC2(C)C12Cc1c(O)cc3c(c1O2)CN(C(CCC(N)=O)C(=O)O)C3=O (stereo not given)
inactive: max response [1] 5.86% | max response [2] -0.736% | Potency [3] | Potency [4] | Potency [5] | Potency [6] | Potency [7] | Potency [8] | Potency [9] | Potency [10] | Potency [11] | Potency [12]

CCNC(=O)[C@@H]1CCCN1C(=O)[C@H](CCCN=C(N)N)NC(=O)[C@H](CC(C)C)NC(=O)[C@@H](C)NC(=O)[C@H](Cc1ccc(O)cc1)NC(=O)[C@H](CO)NC(=O)[C@H](Cc1c[nH]c2ccccc12)NC(=O)[C@H](Cc1cnc[nH]1)NC(=O)[C@@H]1CCC(=O)N1
inactive: max response [1] 8.19% | max response [2] -1.38% | Potency [3] | Potency [4] | Potency [5] | Potency [6] | Potency [7] | Potency [8] | Potency [9] | Potency [10] | Potency [11] | Potency [12]

COc1c2c(c(C)c3c1C(=O)OC3)O[C@@]1(C)C[C@@H](O)[C@]34O[C@](OC)(CC[C@]3(C)[C@H]1C2)OC4(C)C
inactive: outcome [1] | max response [2] 2.2% | Potency [3] | Potency [4] | Potency [5] | Potency [6] | Potency [7] | Potency [8] | Potency [9] | Potency [10] | Potency [11] | Potency [12]

CCNC(=O)[C@H]1O[C@H](n2cnc3c(NCC(c4ccccc4)c4ccccc4)nc(C(=O)NCCNC(=O)NC4CCN(c5ccccn5)CC4)nc32)[C@H](O)[C@@H]1O
inactive: max response [1] 2.94% | max response [2] 1.64% | Potency [3] | Potency [4] | Potency [5] | Potency [6] | Potency [7] | Potency [8] | Potency [9] | Potency [10] | Potency [11] | Potency [12]
